According to article PMC4552634, “A New Set of Chemical Starting Points with Plasmodium falciparum Transmission-Blocking Potential for Antimalarial Drug Discovery” (PLoS ONE, 2015):
Read-outs that look alike come from different tables or passages of the source. Among all 13,000 compounds or so, about 3,200 (25%) showed an effect of 50% or more. This is one part of the list.

Test system: P. falciparum stage V gametocytes
Set-up: BacTiter-Glo ATP luminescence viability of purified stage V gametocytes in 384-well plates, per cent inhibition versus DMSO
Conditions: 48 h, 5 µM, inhibitor

Row | Compound | % Inhibition [%] | % Inhibition (% Inhibition) [%]
1 | CN(C)c1ccc(CN2CCC(NC(=O)c3ccc(-c4cccc(Cl)c4)s3)CC2)cc1 [TCMDC-134329] | -64.24 | –
2 | CCCCCCN1CCCN(Cc2ccc(C(=O)Nc3ccc(CCC)cc3)cc2)CC1 [TCMDC-136424] | 9.552 | –
3 | O=C(C=Cc1cccc(Cl)c1Cl)NC1CCC(CN2CCC(c3c[nH]c4ccccc34)CC2)CC1 (centres unmarked) [TCMDC-139910] | – | 41.2
4 | O=C(/C=C/c1c(Cl)cccc1Cl)NC1CCC(CN2CCC(c3c[nH]c4ccccc34)CC2)CC1 (centres unmarked) [TCMDC-139858] | – | -12.84
5 | CC1(C)N=C(N)N=C(N)N1OCCCc1ccccc1 [TCMDC-131689] | 3.846 | –
6 | CN1C(=C2SC(=Nc3ccc4ncccc4c3)N(Cc3ccccc3)C2=O)Sc2ccc(Cl)cc21 [TCMDC-124118] | 3.008 | –
7 | CC(C)N1CCC(N(Cc2ccc(-c3ccc(C(F)(F)F)cc3)cc2)C(=O)Cn2c(CCc3cccc(F)c3F)cc(=O)c3c2CCC3)CC1 [TCMDC-141280] | 120.6 | –
8 | CCN1CCC(N(Cc2ccc(-c3ccc(C(F)(F)F)s3)cc2)C(=O)Cn2c(CCc3cccc(F)c3F)nc(=O)c3ccccc32)CC1 [TCMDC-141282] | 107.7 | –
9 | CC(O)CNc1nc2ccccc2n1CC(=O)Nc1cccc(C(=O)Nc2cccc(C(F)(F)F)c2)c1 (centres unmarked) [TCMDC-124335] | 86.13 | –
10 | Cc1c(C)n(C2CCCCC2)c2ncnc(OC3CCN(CC(=O)N4CCCC4)CC3)c12 [TCMDC-124854] | 2.854 | –
11 | O=C(Nc1ccc2c(c1)CCC2)c1ccc(N2CCN(c3ccncc3)CC2)cn1 [TCMDC-135155] | 0.5792 | –
12 | O=[N+]([O-])c1cccc(C=NNc2nc(Nc3ccccc3)nc(Nc3ccccc3)n2)c1 [TCMDC-125797] | 40.05 | –
13 | Cc1cccc2nc(-c3cccc(-c4cccc(NC(=O)Cc5ccc[n+]([O-])c5)c4)c3)[nH]c12 [TCMDC-136992] | 24.81 | –
14 | COc1ccc(Cl)cc1N1CCN(CCCNC(=O)c2ccc(-c3nc4c(C)cccc4[nH]3)s2)CC1 [TCMDC-140050] | -10.33 | –
15 | Cc1cccc2nc(-c3ccc(-c4ccc(CNCCCNS(C)(=O)=O)cc4)s3)[nH]c12.O=C(O)C(F)(F)F [TCMDC-133085] | 13.51 | –
16 | O=C(NC1CCC(N2CCC(c3nc4ccccc4s3)CC2)CC1)c1cc2ccccc2[nH]1 (centres unmarked) [TCMDC-132780] | -77.63 | –
17 | CCCc1ccc(S(=O)(=O)NC2CCN(c3ccnc(Nc4ccc(OC)cc4)n3)C2)cc1 (stereo not drawn) [TCMDC-133613] | 30.72 | –
18 | Cc1cccc(C)c1OC(=O)CSc1nnc(-c2ccccc2O)o1 [TCMDC-125733] | -18.5 | –
19 | Nc1ncc(-c2cccc(OCc3ccccc3)c2)cc1-c1nnc2ccc(Cl)nn12 [TCMDC-134853] | -7.115 | –
20 | CC(O)c1cccc(-c2ccc(Nc3ccnc4cc(-c5nccs5)ccc34)cc2)c1 (stereo not drawn) [TCMDC-138331] | -54.01 | –
21 | CN=C(N)c1ccc(NC(=O)Nc2ccc(C(N)=NC)cc2)cc1 [TCMDC-137211] | 3.891 | –
22 | O=C(CC1SC(N2N=C(c3cccs3)CC2c2ccccc2)=NC1=O)Nc1ccccc1F (centres unmarked) [TCMDC-124761] | 0.7985 | –
23 | CCc1ccc(C2CCN(CCCCNC(=O)c3ccc(-c4ccc(C#N)cc4)cc3)CC2)c(OCCO)c1 [TCMDC-138765] | -6.555 | –
24 | CC1(C)N=C(N)N=C(N)N1c1ccc([N+](=O)[O-])cc1 [TCMDC-124128] | 35.22 | –

Row | Compound | % Inhibition [%] | % Inhibition (% Inhibition) [%]
25 | Cc1c(-c2ccc(C(=O)NC3CC(C)(C)NC(C)(C)C3)cc2)[nH]c2cc(Cl)c(Cl)cc12 [TCMDC-140975] | 52.66 | –
26 | COc1ccc(CNC2CCN(C)CC2)cc1-c1ccc(S(=O)(=O)NCc2ccccc2)s1 [TCMDC-132253] | 85.45 | –
27 | CCOc1ccccc1N1CCN(CCCNC(=O)/C(=C/C=C/c2cc3cc(Cl)c(Cl)cc3[nH]2)OC)CC1 [TCMDC-139176] | 6.847 | –
28 | Cc1ccc(C)c2sc(N(CCCn3ccnc3)C(=O)c3ccco3)nc12 [TCMDC-124924] | 13.91 | –
29 | Cc1cc(NC(=O)NCCN2CCC(NC(=O)c3cccc(Br)c3)C2)c2ccccc2n1 (centres unmarked) [TCMDC-136175] | 92.91 | –
30 | CC(CN1CCN(CC(c2ccc(F)cc2)N2CCN(C)CC2)CC1)C(=O)c1ccc(O)cc1 (centres unmarked) [TCMDC-125496] | 29.96 | –
31 | O=C(Nc1cccc(-c2nn3ccccc3c2-c2ccnc(Nc3cccc(F)c3)n2)c1)c1c(F)ccc(F)c1Cl [TCMDC-135830] | 19.22 | –
32 | O=C(NC(c1ccccc1)c1ccc2cccnc2c1O)c1ccccc1 (stereo not drawn) [TCMDC-123701] | 103.7 | –
33 | COc1ccc2nc(C)cc(NN=Cc3ccc(Cl)cc3)c2c1 [TCMDC-123971] | 99.29 | –
34 | CN(C)CCNCc1ccc(-c2ccc3c(Nc4ccc(Oc5ccccc5)cc4)ccnc3c2)o1 [TCMDC-138399] | 96.18 | –
35 | CC(C)c1ncc(-c2ccncc2)c(C2CCC(CNC(=O)c3cccnc3)CC2)n1 (stereo not drawn) [TCMDC-124825] | 14.15 | –
36 | Cc1nc(-c2cccc(NC(C)C(=O)Nc3cc(C(F)(F)F)ccc3N3CCOCC3)c2)cs1 (centres unmarked) [TCMDC-125304] | -35 | –
37 | O=C(/C=C/c1c(Cl)cccc1Cl)NC1CCC(CN2CCC(c3c[nH]c4ccccc34)CC2)CC1 (centres unmarked) [TCMDC-139856] | – | 7.287
38 | O=[N+]([O-])c1ccc(Nc2nc(N/N=C/c3cc(Cl)cc(Cl)c3O)nc(Nc3ccccc3)n2)cc1 [TCMDC-123854] | 16.66 | –
39 | Cc1[nH]c2c(c(=O)c1Cl)-c1ccc(Oc3cccc(C(F)(F)F)c3)cc1C2=O [TCMDC-136022] | 56.81 | –
40 | Cc1[nH]c(C)c([N+](=O)[O-])c(=O)c1-c1ccc(Oc2ccccc2)cc1 [TCMDC-135779] | 22.46 | –
41 | N#Cc1ccc(N2CCN(Cc3cccc(-c4cccc(-c5nc6cc(C(F)(F)F)ccc6[nH]5)c4)c3)CC2)nc1.O=C(O)C(F)(F)F [TCMDC-133117] | -5.62 | –
42 | FC(F)(F)c1ccc2nc(-c3cccc(-c4ccc(CNCCc5ccncc5)cc4)c3)[nH]c2c1 [TCMDC-132845] | -28.78 | –
43 | Cc1cccc2nc(-c3ccc(-c4cccc(CNC5CCN(C)CC5)c4)s3)[nH]c12.O=C(O)C(F)(F)F [TCMDC-132736] | 105.5 | –
44 | CN(C)CCC1CCCc2ccc(NC(=O)Nc3ccc(-c4ccncc4)c4ccccc34)cc21 (centres unmarked) [TCMDC-139156] | -24.46 | –
45 | Cc1c(Cc2ccc(F)cc2)c(Cl)nc2nc(N)nc(N)c12 [TCMDC-137680] | -6.829 | –
46 | Nc1nc(N)c2nc(C3CC=CCC3)c(N)nc2n1 (stereo not drawn) [TCMDC-141989] | 6.679 | –
47 | COc1cc(NC(=O)C(c2ccc(Cl)cc2)C(C)C)cc(OC)c1 (centres unmarked) [TCMDC-124823] | 74.52 | –
